Laboratory results: PubChem BioAssay AID1159580 (chemical genetic matrix, 2015)
Values joined by “and” are separate entries in the source; they are usually repeats but may differ in a detail not shown here. Equal values may be shown once. In all, about 5,500 compounds went through this assay and about 2,000 (36%) were called active. About 18% were inconclusive and are not listed. Cut-off read from the data, not from the text of the source: active = normalized growth mostly below about 0.91 (no sharp cut-off); inconclusive = no clear call, values can overlap the other calls; inactive = mostly above about 0.92. Some of the results follow.

Assay: chemical genetic growth profiling, strain panel (AID 1159580);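 note: tested at 20 µM; growth read once vehicle control cultures reached saturation at 30 °C; 1 = growth at the plate median or of vehicle wells; lower values mean less growth of the strain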
Conditions: S. cerevisiae deletion strains, growth OD

Measured: normalized growth

NS(=O)(=O)c1cc2c(cc1Cl)NC(CSCc1ccccc1)=NS2(=O)=O
inactive: locus YAL021C, strain ccr4, active compounds read low 0.986 | locus YAL026C, strain drs2, active compounds read low 1.01 | locus YAL030W, strain snc1, active compounds read low 1.01 | locus YBL061C, strain skt5, active compounds read low 1.02 | locus YBR009C, strain hhf1, active compounds read low 0.993 | locus YBR021W, strain FUR4, active compounds read low 0.973 | locus YBR023C, strain chs3, active compounds read low 1.04 | locus YBR171W, strain sec66, active compounds read low 1.03 | locus YBR229C, strain ROT2, active compounds read low 0.986 | locus YBR231C, strain swc5, active compounds read low 1.02 | locus YBR279W, strain paf1, active compounds read low 1.01 | locus YCL011C, strain gbp2, active compounds read low 1.01 | locus YCL016C, strain dcc1, active compounds read low 0.993 | locus YCL029C, strain bik1, active compounds read low 0.988 | locus YCL061C, strain MRC1, active compounds read low 1.01 | locus YCL069W, strain vba3, active compounds read low 1.01 | locus YCR088W, strain abp1, active compounds read low 1.01 | locus YDL005C, strain med2, active compounds read low 1 | locus YDL035C, strain GPR1, active compounds read low 1.04 | locus YDL040C, strain nat1, active compounds read low 0.995 | locus YDL074C, strain BRE1, active compounds read low 0.99 | locus YDL101C, strain DUN1, active compounds read low 0.973 | locus YDL134C, strain PPH21, active compounds read low 1.02 | locus YDL185W, strain tfp1, active compounds read low 0.989 | locus YDL192W, strain arf1, active compounds read low 0.997 | locus YDR001C, strain nth1, active compounds read low 1.03 | locus YDR069C, strain doa4, active compounds read low 1.04 | locus YDR101C, strain arx1, active compounds read low 0.987 | locus YDR137W, strain rgp1, active compounds read low 1.02 | locus YDR159W, strain sac3, active compounds read low 1 | locus YDR162C, strain NBP2, active compounds read low 1.03 | locus YDR195W, strain ref2 1.03 | locus YDR297W, strain sur2, active compounds read low 1.02 | locus YDR318W, strain mcm21, active compounds read low 0.991 | locus YDR334W, strain swr1, active compounds read low 1.02 | locus YDR335W, strain msn5, active compounds read low 1.02 | locus YDR388W, active compounds read low 0.978 | locus YDR392W, strain spt3, active compounds read low 0.948 | locus YDR502C, strain sam2, active compounds read low 0.988 | locus YEL003W, strain gim4, active compounds read low 1.03 | locus YEL037C, strain rad23, active compounds read low 1.02 | locus YEL061C, strain CIN8 (second series), active compounds read low 1.05 | locus YEL061C, strain CIN8, active compounds read low 0.995 | locus YER015W, strain faa2, active compounds read low 1.01 | locus YER016W, strain bim1, active compounds read low 1 | locus YER110C, active compounds read low 0.965 | locus YER111C, strain swi4, active compounds read low 1.03 | locus YER155C, strain BEM2 (second series), active compounds read low 1.04 | locus YER155C, strain BEM2, active compounds read low 0.981 | locus YER167W, strain BCK2, active compounds read low 1 | locus YFR010W, strain ubp6, active compounds read low 1.03 | locus YGL078C, strain dbp3, active compounds read low 0.991 | locus YGL086W, strain mad1, active compounds read low 0.989 | locus YGL167C, strain pmr1, active compounds read low 1.03 | locus YGL173C, strain kem1, active compounds read low 1.01 | locus YGL227W, strain vid30, active compounds read low 1.02 | locus YGL240W, strain doc1, active compounds read low 1.03 | locus YGL248W, strain PDE1, active compounds read low 0.98 | locus YGL253W, strain hxk2, active compounds read low 1.01 | locus YGR078C, strain PAC10, active compounds read low 0.986 | locus YGR135W, strain pre9, active compounds read low 0.992 | locus YGR252W, strain gcn5, active compounds read low 1.01 | locus YHR013C, strain ard1, active compounds read low 0.975 | locus YHR027C, strain rpn1, active compounds read low 1.01 | locus YHR030C, strain SLT2, active compounds read low 0.99 and 0.983 | locus YHR079C, strain IRE1 (second series), active compounds read low 0.984 | locus YHR079C, strain IRE1, active compounds read low 0.977 | locus YHR094C, strain hxt1, active compounds read low 0.97 | locus YHR129C, strain ARP1, active compounds read low 0.984 | locus YHR142W, strain chs7, active compounds read low 1.02 | locus YHR200W, strain rpn10, active compounds read low 0.989 | locus YIL066C, strain RNR3, active compounds read low 1.01 | locus YIL073C, strain SPO22, active compounds read low 0.99 | locus YIL125W, strain kgd1, active compounds read low 0.986 | locus YIR030C, strain dcg1, active compounds read low 0.993 | locus YJL092W, strain hpr5, active compounds read low 1.02 | locus YJL095W, strain BCK1 (second series), active compounds read low 1.02 | locus YJL095W, strain BCK1, active compounds read low 0.954 and 0.975 | locus YJL115W, strain asf1, active compounds read low 1.02 | locus YJL129C, strain trk1, active compounds read low 1.06 | locus YJL134W, strain LCB3, active compounds read low 0.987 | locus YJL154C, strain vps35, active compounds read low 1.03 | locus YJL164C, strain tpk1, active compounds read low 0.977 | locus YJL166W, strain qcr8, active compounds read low 1.04 | locus YJL168C, strain set2, active compounds read low 0.992 | locus YJL187C, strain SWE1 (second series), active compounds read low 0.965 | locus YJR043C, strain POL32, active compounds read low 1.04 | locus YJR066W, strain TOR1, active compounds read low 0.931
